Compound activity deposited in PubChem BioAssay by National Center for Advancing Translational Sciences (NCATS).
Rows were chosen to be rich in hits. Some 1.4% of all compounds tested hit in one or more screens of this group.
Chronic BCR inh = blocks chronic active B-cell receptor signaling; ABC-DLBCL IkBa-CBG/CBR reporter, luminescence ratio, 4 h; Potency, µM (doses to about 46.1 µM), inactives show top-dose activity change, negative = inhibition, most hits filed as inhibitors; hit rate 0.05% among 340,000; AID 493014; active = well fitted inhibition curve with a large enough effect in the signal ratio, with a control signal flat, not every such curve was filed as active; inconclusive = small, poorly fitted or top-dose-only effect, or effect the other way, or a change in a side signal; the % refers to the signal ratio;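 also: potency is read from the fitted curve at half-maximal effect; plate controls were basal doxycycline-induced cells for no effect and cells given 10 µM MG132 for full effect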
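TMD8 ABC-DLBCL cells carrying doxycycline-inducible green luciferase fused to IkappaBalpha plus unfused red luciferase were exposed to compounds (up to 46 uM) for 4 hrs at 37C. Activity came from the overlap-corrected green/red luminescence ratio.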
N370S GC = inhibits or activates N370S mutant glucocerebrosidase. AID 2101. hit rate 0.092% among 330,000. Potency, µM (top dose mostly 59.4 µM), for the others: at the highest dose activity change, negative = inhibition, usual class: inhibitors. N370S GC spleen homogenate, 4MU-glucoside fluorescence. P04062;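 also: potency is read from the fitted curve at half-maximal effect; 0% = full enzyme activity and -100% = no enzyme basal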
Nrf2 activator = Nrf2 pathway activation. hit rate 0.31% among 410,000. AREc32 ARE-luciferase reporter (MCF7-derived line), luminescence, 24 h. AID 624171. Potency, µM (doses to about 46.1 µM), without a hit: at the top dose activation, most hits filed as activators; also: potency is read from the fitted curve at half-maximal effect; % of control where 0% means no effect; nearly all actives have a fitted effect of over 65% in size
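Luminescent ARE reporter assay in AREc32_Fluc cells: overnight plating at 37 deg C, 24 hr compound incubation, Steady-Glo added, 30 min RT before reading.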
IL-2 act = activators of IL-2; activation, % (series mostly up to about 46 µM); hit rate 0.065% among 360,000; IL-2 activation reporter assay, cell-based qHTS; stimulated with anti-CD3/CD4/CD28 beads; in transgenic mouse T cells; in the data active = activation above about 50%; inconclusive = mostly about 30% to 49%; also: 0% is about no effect
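Unstimulated transgenic mouse T cells preincubated 60 min with compound, then stimulated with anti-CD3/anti-CD4-coated beads plus anti-CD28 for 18 h at 37 degrees C. IL-2 response read as EGFP and DsRed fluorescence by plate cytometry.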
Integrin act MD = activators of alpha7 integrin expression for muscular dystrophy. alpha7betagal myoblasts, beta-gal FDG fluorescence, 48 h. Potency, µM (series often up to 38.3 µM), for the others: at the top dose activation, most hits filed as activators. hit rate 0.064% among 350,000;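 also: potency is read from the fitted curve at half-maximal effect; 100% = response of the positive control SU9516; nearly all actives have a fitted effect of over 60% in size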
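Alpha7betagal+/- myoblasts (passage 13) were plated 16-24 hr, then exposed to compounds (1:260 dilution of DMSO stock) for 48 hours at 37C. After MPER lysis, β-galactosidase reporter activity was read as FDG fluorescence (ex 480/em 540) after 30 minutes.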
BRCA1 expr act = BRCA1 expression activation. MCF7-BRCA1-FFLuc reporter, luminescence, 48 h; response scale: scaled: vehicle 0%, 10 µM genistein 100%. Potency, µM (titrated, usually from 46.1 µM), inactives show at the highest dose activation, most hits filed as activators. hit rate 1.1% among 380,000. AID 624202; also: potency is read from the fitted curve at half-maximal effect; nearly all actives have a fitted effect of over 80% in size
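Quantitative HTS in MCF7 cells stably reporting BRCA1 expression via firefly luciferase. Compound treatment lasts 48 h at 37 °C in phenol-red free MEM. Activation is expressed relative to genistein at 10 microM and DMSO.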
* = called active by the depositor; ? = inconclusive; . = no result shown; [ ] = another dose, or the depositor's remark. Unless noted, calls follow the shape of the dose curve; as a rule, active = well fitted curve in the direction sought with a large enough effect; inconclusive = small, poorly fitted or top-dose-only effect, or another doubt; inactive = no such curve, though single readings can be large; an effect the other way counts as inactive or inconclusive.

SMILES	Chronic BCR inh	N370S GC	Nrf2 activator	IL-2 act	Integrin act MD	BRCA1 expr act
N#C/C(=C(/O)c1ccco1)c1nc2ccccc2[nH]1	?	-4.8%	6.31µM*	-0.9	12.3%	-46.8%
COc1cc2nc(N3CCCN(C)CC3)nc(OC3CCN(C)CC3)c2cc1OC	.	.	.	.	.	0.0%
C=C1C=C(C(F)F)n2ncc(C(=O)N3CCN(c4ccccc4)CC3)c2N1	.	.	.	.	.	0.0%
Cc1cc(NC(=O)c2cccs2)ncc1NC(=O)c1cccc(F)c1	?	3.2%	5.0%	1.4	?	90.5%
COc1ccc(OC)c(/C=C/C(=O)OCC(=O)N2CCCCC2)c1	-3.3%	.	17.4%	0.5	2.3%	-17.2%
CCCNC(=O)c1ccc(Cn2cc(-c3ccc(OC)cc3)nc2C(C)N)cc1 (centres undefined)	7.2%	-3.6%	5.7%	0.9	12.9%	11.2µM*
N/C(CS(=O)(=O)c1ccccc1)=N\OC(=O)c1ccc(F)cc1	-7.8%	-4.1%	0.4%	-1.7	2.9%	11.2µM*
O=c1[nH]c2ccccc2nc1/C=C/c1ccc(O)cc1	?	7.7%	13.0%	3.1	-45.0%	?
CC(=O)C(C)Oc1ccc2c3c(c(=O)oc2c1)CCCC3 (centres undefined)	?	11.6%	0.2%	-2.9	16.1%	11.2µM*
O=S(=O)(c1ccccc1C(F)(F)F)N1CCN(c2nc(-c3cccs3)nc3ccccc23)CC1	.	.	.	.	.	7.3%
Clc1ccc(/C=C/c2ncc3ccccn23)cc1	14.3%	-11.1%	?	0.1	0.4%	1.7%
O=S(=O)(Nc1cccnc1)c1ccc(Br)c2ccccc12	1.5%	-4.5%	0.0%	0.1	25.0%	-21.0%
CCOc1ccc(C(c2c(O)cc(C)n(CCOC)c2=O)N2CCC(C)CC2)cc1 (centres undefined)	.	.	3.1%	.	.	.
CCOC(=O)C1=CN(Cc2ccco2)S(=O)(=O)N(CC)C1c1ccc(F)c(Cl)c1 (centres undefined)	?	.	5.9%	-0.4	2.0%	-15.9%
COc1cc(NC(=O)COc2cc(O)c3c(c2)OC(C)(C)CC3=O)cc(OC)c1	-15.4%	-12.4%	4.8%	-0.7	-5.3%	0.0%
O=C(Nc1ccc(Cl)cc1)C1CCCN(C2=NS(=O)(=O)c3ccccc32)C1 (centres undefined)	?	.	-0.1%	0.4	6.3%	3.4%
COc1ccc(C2=NCN(c3ccc(C)cc3)C(=S)N2)cc1	3.1%	2.5%	1.9%	0.4	12.2%	3.98µM*
CC(=O)Nc1ccc(/C=C/C(=O)c2ccc(-n3nncc3-c3ccccc3)cc2)cc1	.	.	.	.	.	-56.1%
Cc1ccc(OCCCn2c(=O)sc3ccccc32)cc1	10.2%	7.3%	3.4%	0.1	7.0%	42.5%
COCCNC(=S)N/N=C(\C)c1ccc(O)cc1	-9.6%	-2.7%	-0.4%	-4.8	-42.7%	-19.8%
Cc1nc(S(=O)(=O)N2CCN(c3ccc(Cl)cc3)CC2)cn1C	.	.	-1.1%	.	.	7.5%
COc1cc(/C=C2/C(=N)N3C(SC)=NSC3=NC2=O)ccc1OC(=O)c1ccco1	?	-18.9%	5.0%	2.9	3.98µM*	60.1%
Cc1oc(-c2cccc(Cl)c2)nc1CSc1nncn2c1cc1occc12	.	.	-0.5%	.	.	.
Cn1c(=O)c2cc(NC(=O)NCc3ccc(Cl)cc3Cl)ccc2n1Cc1ccc(F)cc1	.	.	0.4%[9.22 µM]	0.0	.	-1.5%
O=C(/C=C/c1ccc(OC(F)F)cc1)Nc1cccc(S(=O)(=O)NC2=NCCCCC2)c1	?	-13.7%	-0.8%	-5.6	-11.2%	-17.1%
SMILES	Chronic BCR inh	N370S GC	Nrf2 activator	IL-2 act	Integrin act MD	BRCA1 expr act
O=C(N/N=C/C(Br)=C/c1ccccc1)C1CC1	?	2.5%	20µM*	-6.9	?	?
O=C(c1ccccc1)c1cc2ccccc2o1	?	5.2%	9.7%	-0.1	26.2%	10µM*
O=C(NCc1ccco1)Nc1ccc(Br)cc1	-1.2%	7.3%	6.3%	-0.6	8.6%	?
CC1=CC=CC2=NC(=O)CC(C)(C(=O)O)N12 (centres undefined)	-0.2%	27.0%	-0.1%	0.7	?	23.0%
CC1=CC(O)=NS(=O)(=O)O1	.	.	.	.	.	14.7%
COc1ccc(-c2cc(-c3ccccc3O)[nH]n2)cc1OC	?	6.4%	11.4%	-0.6	21.1%	?
N#C/C(=C/c1cn(-c2ccccc2)nc1-c1cccc(OCc2ccc(F)cc2)c1)C(=O)NCCCn1ccnc1	-10.1%	15.8µM*	3.6%	-1.2	-56.0%	-78.9%
S=C(NCc1ccccn1)Nc1ccccc1Cl	-4.5%	2.1%	1.8%	-1.4	11.0%	50.2%
Cc1ccccc1CSCc1nc(N)nc(Nc2ccccc2C)n1	-0.1%	1.8%	3.6%	5.4	4.6%	11.2µM*
COc1cccc(-c2nnc(NC(=O)c3ccco3)s2)c1	?	-22.8%	8.9%	0.6	-2.0%	6.31µM*
CCN(CC)CCn1c2c(c(SCC(=O)Nc3cc(C)on3)nc1=O)CCCC2	-3.9%	1.3%	0.0%	6.8	-6.6%	-22.3%
Cc1cc(C(=O)CSc2ncccn2)c(C)n1-c1cccc(F)c1	0.0%	25.2%	0.2%	0.7	-11.7%	?
CSc1ncccc1C(=O)OCC(=O)c1cc(C)n(C)c1C	3.7%	.	0.4%	-0.1	10µM*	96.1%
c1ccc(-c2cnnc(-c3ccccn3)n2)cc1	.	.	11.7%	-2.5	-22.2%	4.47µM*
O=C(Nc1cccc(NC(=O)c2cccnc2)c1)c1cccnc1	?	1.1%	3.6%	-1.4	-16.6%	-20.3%
Oc1ccc2ccccc2c1N=Nc1ccccc1F	0.9%	5.3%	3.55µM*	0.0	-14.7%	-46.3%
Cc1ccc(-c2csnn2)cc1	?	0.9%	-1.1%	3.5	10µM*	0.5%
Cc1cc(/C(N)=N/OC(=O)c2ccc(Cl)cc2)no1	?	1.6%	-1.1%	3.0	-13.3%	7.94µM*
COc1cc(/C=C/c2cncc(/C=C/c3cc(OC)c(OC)c(OC)c3)c2)cc(OC)c1OC	.	.	.	.	.	13.8%
O=C(NC(=S)NCCC1=CCCCC1)c1ccc(Br)o1	?	27.8%	2.2%[9.22 µM]	-3.3	7.08µM*	76.6%
CCOC(=O)c1c(C)[nH]c(C=Nc2ccc(OC)cc2)c1O	-8.3%	-2.0%	3.1%	1.4	7.7%	6.31µM*
Cc1nc2cc(-c3sccc3-n3cccc3)nn2c(C)c1C	?	-5.7%	3.7%	-0.2	-1.1%	38.4%
O/C(=C\c1nc2ccccc2[nH]1)c1cccs1	?	0.6%	15.3%	1.0	-18.2%	12.6µM*
COc1ccc(OC)c(/C=C/c2nc3ccccc3[nH]c2=O)c1	?	2.7%	6.1%	139.1*	11.1%	-44.8%
Cc1ccccc1OCC(=O)Nc1cc(C)c(O)c(-c2nc3ccccc3o2)c1	.	.	.	.	.	24.7%
COc1ccc(-c2cc(-c3cc(F)ccc3O)[nH]n2)cc1OC	?	2.8%	8.5%	-4.1	-6.9%	10µM*
COc1cc(CNCc2ccc(Br)cc2)cc(OC)c1	2.8%	-1.6%	3.2%	-0.5	5.3%	-18.1%
